Consider seven sequences from publication PMC8384837, “Expanding the binding specificity for RNA recognition by a PUF domain”.

Where a chain is given by its changes, count along the chain named.

Common to all, as to test: yeast three-hybrid, YBZ-1, SC-Leu-His + 0.5 mM 3-AT, 4 days
Conditions in all cases: tags: N-Gal4 AD-HA kept; label: inside an RPR1-promoter hybrid RNA with tandem MS2 sites; ssRNA

One assay addresses T1, PUM1 PUF domain R6-SWK (Homo sapiens, UniProt Q14671 828-1176, N1043S;Y1044W;Q1047K).
T1 sequence: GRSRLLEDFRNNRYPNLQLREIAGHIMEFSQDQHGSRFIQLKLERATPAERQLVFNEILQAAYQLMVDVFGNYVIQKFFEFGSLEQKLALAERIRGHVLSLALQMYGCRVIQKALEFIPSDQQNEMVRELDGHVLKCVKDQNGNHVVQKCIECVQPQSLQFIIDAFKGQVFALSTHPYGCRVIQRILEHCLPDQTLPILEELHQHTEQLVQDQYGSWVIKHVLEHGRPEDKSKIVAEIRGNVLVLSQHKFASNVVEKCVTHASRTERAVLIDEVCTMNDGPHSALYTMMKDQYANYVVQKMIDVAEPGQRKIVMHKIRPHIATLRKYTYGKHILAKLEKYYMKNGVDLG
In short, it runs like this: (§1)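 Pumilio-1 PUF domain libraries, randomized at the three base-contacting residues of each repeat, were co-expressed with matching RNA elements from a centromeric plasmid in strain YBZ-1, which carries a LexA–MS2 coat fusion and a HIS3 reporter. Transformants grew for four days on SC-Leu (input) or on SC-Leu-His + 0.5 mM 3-AT (selection), and the repeat regions were PCR-amplified and Illumina-sequenced. The interaction score is the log change in variant frequency from input to selection. That logarithm is base 2, with a pseudocount of 1 where a variant was absent.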

The target in the next assay is T2, PUM1 PUF domain R6-RHR (Homo sapiens, UniProt Q14671 828-1176, N1043R;Y1044H;Q1047R).
T2 sequence: T1 sequence with S216R, W217H, K220R
A digest of the protocol: as §1

The target of the next assay is PUM1 PUF domain R3-SPS (Homo sapiens, UniProt Q14671 828-1176, C935S;R936P;Q939S). In short, it runs like this: as §1
In a further assay the target is PUM1 PUF domain R5-FRD (Homo sapiens, UniProt Q14671 828-1176, C1007F;Q1011D). In short, it runs like this:
as §1

Another assay addresses PUM1 PUF domain R8-RRI (Homo sapiens, UniProt Q14671 828-1176, N1122R;Y1123R;Q1126I). In short, it runs like this:
as §1

Another assay deals with PUM1 PUF domain R3-LRS (Homo sapiens, UniProt Q14671 828-1176, C935L;Q939S). In short, it runs like this:
as §1

Another assay deals with PUM1 PUF domain R1-NIG (Homo sapiens, UniProt Q14671 828-1176, S863N;R864I;Q867G). In short, it runs like this: as §1
In another assay the target is PUM1 PUF domain R8-HYL (Homo sapiens, UniProt Q14671 828-1176, N1122H;Q1126L). A digest of the protocol:
as §1

With “GGCUAGAACUAGUGGAUCCCCCGGCGCCCGGCGGCUCGAGCCCGGGUAAGUGAAAAUAGUCUGCAUGCCGCCGGGCGCCAUGCCUGCAGGUCGACUCUAGAAAACAUG”, the binding signal in the assay with PUM1 PUF domain R6-SWK was 1.25 log2 enrichment (interaction score); in the assay with PUM1 PUF domain R6-RHR, 1.86 log2 enrichment (interaction score).

Take “GGCUAGAACUAGUGGAUCCCCCGGCGCCCGGCGGCUCGAGCCCGGGUAAGUGUAAAUAGUCUGCAUGCCGCCGGGCGCCAUGCCUGCAGGUCGACUCUAGAAAACAUG”: the binding signal is 6.97 log2 enrichment (interaction score) in the assay with PUM1 PUF domain R6-SWK; 3.13 log2 enrichment (interaction score) with PUM1 PUF domain R3-SPS; 1.06 log2 enrichment (interaction score) with PUM1 PUF domain R5-FRD; 1.24 log2 enrichment (interaction score) with PUM1 PUF domain R8-RRI; 3.36 log2 enrichment (interaction score) with PUM1 PUF domain R6-RHR.

Regarding “GGCUAGAACUAGUGGAUCCCCCGGCGCCCGGCGGCUCGAGCCCGGGUAAGUGUAAUUAGUCUGCAUGCCGCCGGGCGCCAUGCCUGCAGGUCGACUCUAGAAAACAUG”, the binding signal in the assay with PUM1 PUF domain R3-SPS is 1.47 log2 enrichment (interaction score); with PUM1 PUF domain R3-LRS, 1.26 log2 enrichment (interaction score).

Regarding “GGCUAGAACUAGUGGAUCCCCCGGCGCCCGGCGGCUCGAGCCCGGGUAAGUGUCAAUAGUCUGCAUGCCGCCGGGCGCCAUGCCUGCAGGUCGACUCUAGAAAACAUG”, the binding signal with PUM1 PUF domain R5-FRD is 2.84 log2 enrichment (interaction score).

Turning to “GGCUAGAACUAGUGGAUCCCCCGGCGCCCGGCGGCUCGAGCCCGGGUAAGUGUAAAUUGUCUGCAUGCCGCCGGGCGCCAUGCCUGCAGGUCGACUCUAGAAAACAUG”, in the assay with PUM1 PUF domain R1-NIG, the binding signal was 3.06 log2 enrichment (interaction score).

For the sequence “GGCUAGAACUAGUGGAUCCCCCGGCGCCCGGCGGCUCGAGCCCGGGUAAGCGUAAAUAGUCUGCAUGCCGCCGGGCGCCAUGCCUGCAGGUCGACUCUAGAAAACAUG”, the binding signal is 2.58 log2 enrichment (interaction score) in the assay with PUM1 PUF domain R8-RRI and 2.26 log2 enrichment (interaction score) with PUM1 PUF domain R8-HYL.

“GGCUAGAACUAGUGGAUCCCCCGGCGCCCGGCGGCUCGAGCCCGGGUAAGUGUAAGUAGUCUGCAUGCCGCCGGGCGCCAUGCCUGCAGGUCGACUCUAGAAAACAUG”: the binding signal with PUM1 PUF domain R3-LRS is 4.15 log2 enrichment (interaction score).
